The nature of test [1]: small molecules captured by biotinylated probe aFSTL3 – biochemical, small-molecule microarray, fluorescence 635/667, stem cell growth factor project, primary screen (AID 1064).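 Also: measures binding of the biotinylated anti-FSTL3 antibody to printed compounds.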 To be noted: higher = more signal.
Test [2] can be described thus: binders from COS7 lysate, DM2A8 probe, primary screen, torsin A project, cell lysate, small-molecule microarray, fluorescence 635/667 (AID 1065). To be noted: higher = more signal, COS7 lysate expressing mutant human TOR1A.
Test [3] is described as follows: small molecules captured by biotinylated probe aFGF2 – biochemical, small-molecule microarray, fluorescence 635/667, stem cell growth factor project, primary screen (AID 1067).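 Also: measures binding of biotinylated aFGF2 protein to printed compounds on slides; z-score merges feature fluorescence and signal-to-noise across triplicate slides.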 To be noted: higher = more signal.
Test [4] is described as follows: small molecules captured by biotinylated probe aFGF10 – biochemical, small-molecule microarray, fluorescence 635/667, stem cell growth factor project, primary screen (AID 1071).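 Also: score merges 667 nm spot intensity and signal to noise from triplicate slides.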 The settings on record: higher = more signal.
Test [5] concerns the target Neurogenic locus notch homolog protein 2 (Homo sapiens) (UniProt Q04721). As to the kind of experiment: small molecules binding Notch2 protein – biochemical, small-molecule microarray, 635 nm fluorescence, stem cell growth factors, primary screen (AID 1073). To be noted: higher = more signal.
The target in test [6] is Pro-neuregulin-1, membrane-bound isoform (Homo sapiens) (UniProt Q02297). Kind of test: small molecules binding neuregulin-1 protein – biochemical, small-molecule microarray, fluorescence 635/667, psychiatric disease protein project, primary screen (AID 1075).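 Also: score combines 667 nm spot fluorescence with signal to noise.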 To be noted: NRG1 binding, 635 nm fluorescence, higher = more signal.
Sequence of Pro-neuregulin-1, membrane-bound isoform (Homo sapiens) (Q02297 whole entry, looked up, the tested form may be a part, canonical isoform): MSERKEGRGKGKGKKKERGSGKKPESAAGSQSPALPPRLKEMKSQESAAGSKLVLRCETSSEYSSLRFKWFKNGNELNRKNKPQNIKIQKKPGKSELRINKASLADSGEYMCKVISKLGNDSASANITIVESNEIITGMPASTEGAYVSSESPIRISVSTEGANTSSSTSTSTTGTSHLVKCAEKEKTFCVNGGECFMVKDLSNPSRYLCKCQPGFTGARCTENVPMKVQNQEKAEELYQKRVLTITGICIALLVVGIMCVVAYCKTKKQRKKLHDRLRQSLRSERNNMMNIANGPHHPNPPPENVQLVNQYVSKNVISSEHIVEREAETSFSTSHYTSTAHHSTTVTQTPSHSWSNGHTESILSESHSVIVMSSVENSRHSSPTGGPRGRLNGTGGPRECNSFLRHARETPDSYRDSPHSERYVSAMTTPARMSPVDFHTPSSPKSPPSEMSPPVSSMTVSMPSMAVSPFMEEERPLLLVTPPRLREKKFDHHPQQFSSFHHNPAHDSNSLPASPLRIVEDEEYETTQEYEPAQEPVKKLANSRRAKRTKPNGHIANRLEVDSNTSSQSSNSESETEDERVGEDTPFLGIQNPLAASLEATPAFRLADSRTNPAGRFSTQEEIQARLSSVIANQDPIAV
For test [7], the system named is Neuregulin-1 EGF-like domain. As to the kind of experiment: small molecules binding NRG1 EGF domain – biochemical, small-molecule microarray, 635 nm fluorescence, primary screen (AID 1081).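 Also: binding of the protein to compounds printed on small-molecule microarray slides.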 The settings on record: higher = more signal.
Test [8] can be described thus: FRG1 expression reporter modulators in myotubes – cell-based, C2C12 myotubes, firefly/Renilla luciferase, luminescence, FRG1 inhibition for FSHD, primary screen (AID 1084). To be noted: FRG1 promoter luciferase, higher = more signal, called active from +8 up or from −8 down.
A short description of test [9]: small molecules captured by biotinylated probe aFST – biochemical, small-molecule microarray, fluorescence 635/667, stem cell growth factor project, primary screen (AID 1086).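 Also: score merges 667 nm fluorescence with signal-to-noise of each printed compound spot.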 To be noted: higher = more signal.
A short description of test [10]: binders of probe aHhip on microarray, primary screen, stem cell growth factor project, biochemical, small-molecule microarray, fluorescence 635/667 (AID 1087).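 Also: score merges spot fluorescence at 667nm with spot signal to noise ratio.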 The settings on record: higher = more signal.
Test [11] has as its system PRMT1 (protein arginine N-methyltransferase 1). Kind of test: small molecules binding arginine methyltransferase PRMT1 – biochemical, small-molecule microarray, 635 nm fluorescence, primary screen (AID 1088).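 Also: binding of Prmt1 protein to compounds spotted on small-molecule microarray slides.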 To be noted: higher = more signal.
Test [12] is described as follows: growth effects on S. cerevisiae YJM789 – YJM789 clinical isolate, OD600, 24 h, basal, primary screen (AID 1089).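 Also: growth of clinical yeast isolate S. cerevisiae YJM 789 seeded 1000 cells per well; test concentration not given here.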 The settings on record: higher = more signal, called active from +8 up or from −8 down.
Test [13] can be described thus: S. pombe growth modifiers, basal conditions – strain 972, OD600, 24 h, no modulator, primary screen (AID 1090).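 Also: basal condition with compound alone and no growth modifier present; test concentration not given here.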 The settings on record: S. pombe 972 growth, higher = more signal, called active from +8 up or from −8 down.
The nature of test [14]: budding yeast growth modifiers under rapamycin – strain BY4716, OD600, 96 h, primary screen (AID 1091). Also: test concentration not given here. The settings on record: S. cerevisiae BY4716 + rapamycin, higher = more signal, called active from +8 up or from −8 down.
Test [15] concerns the target Torsin-1A-interacting protein 2 (Homo sapiens) (UniProt Q8NFQ8). Kind of test: small molecules binding lysate-expressed LULL1 – cell lysate, human LULL1 lysate, 635/667 nm fluorescence, primary screen (AID 1092).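 Also: probe is lysate of COS7 cells overexpressing human LULL1; score merges per-feature 667 nm fluorescence with signal-to-noise.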 To be noted: small-molecule microarray, hLULL1 lysate binding, 635 nm fluorescence; higher = more signal.
A short description of test [16]: optical density change of DRC41 E. coli – strain DRC41, OD650, 24 h, E. coli filamentation project, primary screen (AID 1093).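 Also: MC1000 strain lacking acrAB efflux and sulA so SOS filamentation is blocked; test concentration not given here.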 The settings on record: E. coli DRC41 growth, higher = more signal, called active from +8 up or from −8 down.
Test [17] in a line: probe aLefty2 binding to arrayed compounds – biochemical, biotinylated probe, 635/667 nm fluorescence, primary screen (AID 1094).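 Also: score merges spot fluorescence near 667 nm with spot signal-to-noise ratio.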 To be noted: small-molecule microarray, higher = more signal.
For test [18], the system named is Noggin (protein binding on small-molecule microarray). As to the kind of experiment: small molecules binding Noggin protein – biochemical, 635/667 nm fluorescence, primary screen (AID 1095).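 Also: score merges 667 nm feature fluorescence with signal to noise over triplicate slides.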 The settings on record: 635 nm fluorescence, higher = more signal.
Test [19] deals with Neurogenic locus notch homolog protein 3 (Homo sapiens) (UniProt Q9UM47). Kind of test: small molecules binding NOTCH3 protein – biochemical, 635/667 nm fluorescence, primary screen (AID 1096). To be noted: small-molecule microarray, 635 nm fluorescence, higher = more signal.
Sequence of Neurogenic locus notch homolog protein 3 (Homo sapiens) (Q9UM47 whole entry, looked up): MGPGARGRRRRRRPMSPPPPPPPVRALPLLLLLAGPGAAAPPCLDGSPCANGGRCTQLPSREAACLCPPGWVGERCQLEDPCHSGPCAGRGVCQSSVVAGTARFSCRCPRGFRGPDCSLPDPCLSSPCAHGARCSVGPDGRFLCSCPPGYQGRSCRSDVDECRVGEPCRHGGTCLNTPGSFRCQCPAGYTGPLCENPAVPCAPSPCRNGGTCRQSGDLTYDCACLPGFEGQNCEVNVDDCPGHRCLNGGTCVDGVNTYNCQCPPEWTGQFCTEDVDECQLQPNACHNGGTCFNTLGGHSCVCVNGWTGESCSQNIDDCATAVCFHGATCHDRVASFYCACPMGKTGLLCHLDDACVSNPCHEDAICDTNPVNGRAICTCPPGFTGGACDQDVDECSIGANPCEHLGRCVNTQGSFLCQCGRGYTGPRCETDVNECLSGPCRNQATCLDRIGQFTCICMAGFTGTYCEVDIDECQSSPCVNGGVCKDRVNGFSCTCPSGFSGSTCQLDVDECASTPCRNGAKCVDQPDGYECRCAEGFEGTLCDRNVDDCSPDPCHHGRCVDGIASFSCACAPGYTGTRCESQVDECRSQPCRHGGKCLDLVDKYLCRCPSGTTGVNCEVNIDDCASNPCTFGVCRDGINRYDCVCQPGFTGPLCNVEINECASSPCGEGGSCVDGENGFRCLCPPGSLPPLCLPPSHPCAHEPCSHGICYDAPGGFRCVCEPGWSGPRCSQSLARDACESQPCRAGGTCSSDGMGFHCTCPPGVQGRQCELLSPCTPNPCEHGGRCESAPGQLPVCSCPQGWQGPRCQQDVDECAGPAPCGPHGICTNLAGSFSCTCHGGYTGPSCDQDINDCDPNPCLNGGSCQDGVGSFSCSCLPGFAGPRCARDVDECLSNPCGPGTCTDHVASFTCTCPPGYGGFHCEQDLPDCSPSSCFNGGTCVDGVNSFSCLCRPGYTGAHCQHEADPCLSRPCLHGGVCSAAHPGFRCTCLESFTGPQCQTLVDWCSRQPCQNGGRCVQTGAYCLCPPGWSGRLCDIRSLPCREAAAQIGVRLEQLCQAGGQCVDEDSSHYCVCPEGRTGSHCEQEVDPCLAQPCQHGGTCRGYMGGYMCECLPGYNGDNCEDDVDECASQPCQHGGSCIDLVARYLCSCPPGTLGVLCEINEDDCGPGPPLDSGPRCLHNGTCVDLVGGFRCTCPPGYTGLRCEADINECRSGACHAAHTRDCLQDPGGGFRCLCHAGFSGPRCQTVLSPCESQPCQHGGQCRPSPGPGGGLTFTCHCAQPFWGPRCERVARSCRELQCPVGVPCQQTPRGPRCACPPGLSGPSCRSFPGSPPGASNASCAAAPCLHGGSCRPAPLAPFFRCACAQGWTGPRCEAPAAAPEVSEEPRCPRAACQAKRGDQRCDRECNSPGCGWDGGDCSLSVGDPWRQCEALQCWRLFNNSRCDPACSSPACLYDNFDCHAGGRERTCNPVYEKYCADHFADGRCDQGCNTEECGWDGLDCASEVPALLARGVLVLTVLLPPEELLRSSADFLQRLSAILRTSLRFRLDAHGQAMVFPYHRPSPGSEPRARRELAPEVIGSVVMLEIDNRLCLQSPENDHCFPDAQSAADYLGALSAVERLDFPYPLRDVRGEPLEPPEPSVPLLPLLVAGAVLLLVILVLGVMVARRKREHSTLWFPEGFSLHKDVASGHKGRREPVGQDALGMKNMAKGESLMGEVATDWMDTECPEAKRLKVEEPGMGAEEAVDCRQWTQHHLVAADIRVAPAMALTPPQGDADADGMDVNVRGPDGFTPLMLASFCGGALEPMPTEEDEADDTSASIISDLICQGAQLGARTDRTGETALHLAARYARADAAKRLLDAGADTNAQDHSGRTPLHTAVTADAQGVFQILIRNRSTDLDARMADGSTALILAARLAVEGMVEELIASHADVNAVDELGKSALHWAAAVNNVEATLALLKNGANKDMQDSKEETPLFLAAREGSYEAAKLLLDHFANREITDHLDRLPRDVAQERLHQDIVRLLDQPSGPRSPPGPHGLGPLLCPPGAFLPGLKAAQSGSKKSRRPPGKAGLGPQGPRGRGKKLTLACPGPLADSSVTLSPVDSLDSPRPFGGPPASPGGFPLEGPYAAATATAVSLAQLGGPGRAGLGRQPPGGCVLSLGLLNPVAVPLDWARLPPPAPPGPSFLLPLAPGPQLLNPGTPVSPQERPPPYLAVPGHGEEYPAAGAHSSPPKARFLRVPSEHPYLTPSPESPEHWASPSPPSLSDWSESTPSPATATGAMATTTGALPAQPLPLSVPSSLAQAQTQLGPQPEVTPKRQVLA
A short description of test [20]: probe aEGFR binding to arrayed compounds – biochemical, biotinylated probe, 635/667 nm fluorescence, primary screen (AID 1097).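 Also: probe is a biotinylated anti-EGFR antibody binding compounds printed on slides; score combines fluorescence near 667 nm and signal to noise of each spot.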 To be noted: small-molecule microarray, higher = more signal.

Active and inactive are the calls of the source.

Data on 5 molecules can be found in PubChem BioAssay.

Sequence of Torsin-1A-interacting protein 2 (Homo sapiens) (Q8NFQ8 whole entry, looked up): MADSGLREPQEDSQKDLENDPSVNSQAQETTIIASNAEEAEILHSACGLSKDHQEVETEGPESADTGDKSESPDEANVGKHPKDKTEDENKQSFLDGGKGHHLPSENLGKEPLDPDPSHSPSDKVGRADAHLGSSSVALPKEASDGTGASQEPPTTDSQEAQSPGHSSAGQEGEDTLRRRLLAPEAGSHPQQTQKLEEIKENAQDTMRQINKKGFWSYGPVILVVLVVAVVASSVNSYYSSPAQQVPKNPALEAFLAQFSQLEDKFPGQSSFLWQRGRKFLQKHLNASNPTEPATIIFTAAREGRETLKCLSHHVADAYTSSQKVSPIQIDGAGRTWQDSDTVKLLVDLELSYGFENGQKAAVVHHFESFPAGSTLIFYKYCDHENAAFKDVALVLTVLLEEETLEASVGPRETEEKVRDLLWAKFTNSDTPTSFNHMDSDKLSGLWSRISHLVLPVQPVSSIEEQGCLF

On to `O=C1OCCC=C[C@H]2OC34C=CCN(c5ccc(Cl)cc5)C(=O)[C@H]3N(CCCO)C(=O)[C@@H]4C12` (stereo not given in full), for which the composite z-score in test [1] is 0.189; in test [2], -0.771; in test [3], -0.104; in [4], -0.144; in [5] it was -0.678; in test [6], -0.602. The composite z-score in [7] was -0.366; in test [9] it was -0.155; in test [10], -0.236; in test [11], -0.827; in [15], -1.28; in [17], 0.0058. Moreover, the values for the composite z-score in test [18], in test [19] and in test [20] were -0.469, -0.792 and -0.116, respectively. Also, the z-score is 0.923 (inactive) in test [8]; -0.0304 (inactive) in [12]; -1.36 (inactive) in test [13]; 0.0341 (inactive) in [14]; 1.31 (inactive) in test [16].
For `COc1ccc([C@H]2OC[C@@H]3CCC(=O)N32)cc1`, the composite z-score in [1] is -0.136; in [2], 0.428; in test [3] it was -0.169; in test [4], 0.733; in test [5] it was 0.471; in [6] it was 0.0194. The composite z-score is 1.19 in test [7]; 0.664 in [9]; -0.0581 in [10]; -0.136 in test [11]; 0.399 in [15]; -0.0699 in test [17]. In addition, the composite z-score came to 0.397 in test [18], 1.01 in test [19] and 0.0826 in test [20]. Also, the z-score is 0.0543 (inactive) in test [8]; -0.481 (inactive) in [12]; -0.809 (inactive) in test [13]; 0.981 (inactive) in test [14]; -0.013 (inactive) in test [16].
With `COc1ccc(CCNC(=O)[C@@]2(C)c3ccccc3C(=O)N(c3ccc(C)cn3)[C@H]2c2ccc(CO)cc2)cc1`, the composite z-score in test [1] is -0.561; in test [2], -0.997; in test [3] it was -0.171; in [4], -0.516; in test [5], -0.859; in test [6] it was 0.884. Besides, the composite z-score in test [7] is 1.34; in [9], -0.389; in test [10], -0.13; in [11] it was -0.0351; in [15], -0.04; in [17], 0.0851. Further, the values for the composite z-score in [18], in [19] and in test [20] were -0.704, -0.736 and -0.247, respectively. In addition, the z-score in [8] is 1.07 (inactive); in test [12], -1.39 (inactive); in test [13] it was -0.739 (inactive); in [14], -1.17 (inactive); in test [16], -0.121 (inactive).
`COc1ccc(C(O)C2C=CC3C(=O)N(C)C(=O)C3N2NC(=O)OC(C)(C)C)c2ccccc12` (stereo not given): the composite z-score was 0.152 in [1]; -0.129 in test [2]; -0.0107 in test [3]; 0.669 in [4]; 1.62 in test [5]; 1.81 in test [6]. Besides, the composite z-score in test [7] was 0.937; in test [9], 1.37; in test [10], 0.0881; in [11] it was 1.57; in test [15], 3.12; in test [17] it was 0.284. In addition, the results for the composite z-score in test [18], in [19] and in test [20] were -0.149, 1.08 and 0.0185, respectively. For the same molecule, the z-score in [8] is -1.35 (inactive); in test [12] it was -0.842 (inactive); in test [13], 1.64 (inactive); in test [14] it was 0.577 (inactive); in test [16], -0.618 (inactive).
Take `O=C1O[C@@H](c2ccccc2)[C@@H](c2ccccc2)N2[C@@H](c3ccc(OCCO)cc3)[C@]3(C(=O)Nc4ccc(C#CCCO)cc43)[C@@H](C(=O)NC[C@H](O)c3ccccc3)[C@H]12`: the composite z-score in test [1] was 0.193; in test [2] it was 0.458; in [3] it was -0.0281; in test [4] it was 0.902; in [5], 0.578; in test [6], 1.01. For the same molecule, the composite z-score in test [7] is 1.17; in test [9] it was 0.456; in [10] it was 0.0052; in test [11] it was 1.54; in [15], 2.71; in [17], 0.409. Besides, the composite z-score in test [18] worked out at 1.25; in test [19], 0.667; in [20], 0.258. Also, the z-score was -0.772 (inactive) in [8]; 2.55 (inactive) in test [12]; 1.19 (inactive) in test [13]; 4.63 (inactive) in test [14]; 0.695 (inactive) in test [16].
